# Methyltransferases – Primary Screen for Target Class Profiling of Small Molecule Inhibitors of Methyltransferases; purified enzyme, MTase-Glo SAH luminescence; active compounds read low; calls only at 40 µM; 25,000 tested, 3.9% active; AID 1745853, 2022; call rule not given here
#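 Each enzyme was assayed with SAM and its substrate. SAH formation detected by MTase-Glo luminescence; single-point 40 uM screen[…].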
# Starred values were filed as active, the others as inactive; i = inactive; + = active, no number; ! = repeats disagree. This is one part of a sample in which hits are shown more often than they occur. % is scaled to controls: 0 for no effect and ±100 for the full control effect.
SMILES,Methyltransferases
CCCN1C(=O)c2c(C(=O)NCc3cccc(F)c3)ncn2CC1(C)C(=O)NCc1ccc(C)cc1 (stereo not drawn),i
CCOCCCNC(=O)CCc1nnc2n(Cc3ccc(Cl)cc3)c(=O)c3ccccc3n12,i
COc1ccc(CCNc2nc3c(-c4ccccc4)nnn3c3ccccc23)cc1OC,i
NC(=O)[C@H](O[C@@H]1O[C@H](CO)[C@@H](O)[C@H](O)[C@H]1O)c1ccccc1,i
CC(C)NC(=O)c1sc(=S)n2c1[nH]c(=O)c1ccc(C(=O)NC(C)CCc3ccccc3)cc12 (stereo not drawn),i
CCC(C)NC(=O)c1ccc2c(=O)n(CC(C)C)c3nn(Cc4ccc(F)cc4Cl)c(=O)n3c2c1 (stereo not drawn),i
CC1CCCC(NC(=O)Cn2ccc3cc(S(=O)(=O)N4CCCC4)ccc32)C1C (stereo not drawn),i
O=C(O)CCc1nccc2c1[nH]c1ccccc12,i
CNc1cc2c(Nc3cccc(Br)c3)ncnc2cn1,+
Cc1c(Cl)cccc1NC(=O)N1CCn2cccc2C1Cc1ccccc1 (stereo not drawn),i
CC[C@H]1CN(c2nc(N)c(C(N)=O)nc2Cl)CCN1C1CCN(Cc2ccc(Cl)cc2)CC1,+
Cc1ccc(C2c3cccn3-c3sc4c(c3CN2C(=O)Nc2ccc(F)cc2)CCCC4)cc1 (stereo not drawn),i
O=C(Nc1ccnn1C1CCN(Cc2ccc(-c3ccccc3)cc2)CC1)C1CC1,i
Cn1c(=O)n(C)c2cc(S(=O)(=O)N(Cc3ccco3)C(=O)c3ccco3)ccc21,i
CC1(C)CC[C@]2(C(=O)O[C@@H]3O[C@H](CO)[C@@H](O)[C@H](O)[C@H]3O)CC[C@]3(C)C(=CCC4[C@@]5(C)CC[C@H](O[C@H]6O[C@H](CO)[C@@H](O)[C@H](O[C@@H]7O[C@H](CO)[C@@H](O)[C@H](O)[C@H]7O)[C@H]6O)C(C)(C)C5CC[C@]43C)[C@@H]2C1 (stereo partly drawn),i
CCCn1c(=O)c2ccccc2n2c(=O)n(CC(=O)c3ccc(OCC)cc3)nc12,i
COc1ccc(CNC(=O)c2cc3n(n2)CC(C)(C(=O)NCCC(C)C)N(C)C3=O)c(OC)c1 (stereo not drawn),i
Cn1c(=O)n(C)c2cc(S(=O)(=O)NCc3ccccc3Cl)ccc21,i
CN(C)CCNC(=O)c1cccn2c(=O)c3cc4ccccc4cc3nc12,+
NC(N)=NC(=O)c1nc(Cl)c(N2CCCCCC2)nc1N,i
Oc1cccc(Nc2ccnc3[nH]c4ccccc4c23)c1,+
Cc1cc2c(cc3n2CC(C)(C(=O)NC2CCCCC2)N(CCCc2ccccc2)C3=O)o1 (stereo not drawn),i
CCCn1c(=O)c2ccc(C(=O)NC(C)CC)cc2n2c(SCC(=O)Nc3cccc(C)c3)nnc12 (stereo not drawn),i
Cc1nnc(C[C@@H]2C=C(c3ccc(Cl)cc3)c3ccccc3-n3c(C)nnc32)o1,+
CC(C)CNC(=O)c1ccc2c(=O)n(C(C)C)c3nn(CC(=O)c4ccccc4)c(=O)n3c2c1,i
SMILES,Methyltransferases
Nc1nc(N)c(N=O)c(OCC2CCCCC2)n1,i
N=C(N)c1ccccc1,i
Cc1ccc(CNC(=O)C2(C)Cn3nc(C(=O)NCCCN4CCCCC4)cc3C(=O)N2C)cc1 (stereo not drawn),i
S=c1ssc2c1CCC2,+
CCN1CCCC2(CCN(C(=O)CCc3n[nH]c(C)c3C)C2)C1=O (stereo not drawn),i
CCN1C(=O)c2ccccc2C1Nc1ccc(OCCN2CCCCC2)cc1 (stereo not drawn),+
COc1ccc(-c2cc3n(n2)CC(C)(C(=O)NCc2ccccc2OC)N(c2ccc(C)cc2)C3=O)cc1 (stereo not drawn),i
COCCN1C(=O)c2cc3ccccc3n2CC1(C)C(=O)NC1CCCC1 (stereo not drawn),i
CCOC(=O)c1cc2n(n1)CC(C)(C(=O)NC1CCCCCC1)N(Cc1ccc3c(c1)OCO3)C2=O (stereo not drawn),i
COc1ccc(NS(=O)(=O)c2cc3c(cc2Cl)n(C)c(=O)n3C)cc1,i
CN(C)c1ccc(NC(=O)NS(=O)(=O)c2ccc(Cl)cc2)cc1,+
COc1ccc(CNC(=O)c2sc(=S)n3c2[nH]c(=O)c2cc4c(cc23)OCO4)cc1,i
COc1ccccc1NC(=O)CSc1nnc2n(Cc3ccccc3)c(=O)c3ccccc3n12,i
CCCn1c(C)cnc1CC1CCCN(S(=O)(=O)c2cc(OC)ccc2OC)C1 (stereo not drawn),i
CCc1ccc(C2c3cccn3-c3sc4c(c3CN2C(=O)Nc2cc(OC)ccc2OC)CCCC4)cc1 (stereo not drawn),i
CCS(=O)(=O)c1cccc(-c2cc(C(=O)NC3CCN(C)CC3)c(C)c3[nH]c4ncc(C)cc4c23)c1,+
COc1ccc(NC(=O)c2nc3sccn3c2-c2cccc(OC)c2)cc1,i
Nc1nc2c(c(=O)[nH]1)C[C@@H](CCc1ccc(C(=O)N[C@@H](CCC(=O)O)C(=O)O)cc1)CN2,i
COc1cc(C2Oc3c(OC)cc(/C=C/C(=O)OC[C@H]4O[C@@H](OC(C)(C)C(=O)O)[C@H](O)[C@@H](O)[C@@H]4O)cc3C2CO)ccc1O (stereo partly drawn),+
COc1cc(OC)cc(C(=O)Nc2ccc(Cl)c(-c3nc4ccc(N(C)C)cc4[nH]3)c2)c1,+
COc1ccccc1CCN1C(=O)c2cc3ccccc3n2CC1(C)C(=O)NCc1ccccc1 (stereo not drawn),i
OC[C@H]1O[C@@H](OCCc2ccc(O)cc2)[C@H](O)[C@@H](O)[C@@H]1O,i
O=C(O)CNC(=O)CNC(=O)CNC(=O)CSC(=O)c1ccccc1,i
CCC(C)NC(=O)c1ccc2c(=O)n(C(C)C)c3nn(C)c(=O)n3c2c1 (stereo not drawn),i
CCCn1c(=O)c2ccc(C(=O)NC(C)C)cc2n2c(SCC(=O)Nc3cc(C)cc(C)c3)nnc12,i
COc1ccc(OC)c(CCNC(=O)CCc2nnc3n(CCC(C)C)c(=O)c4ccccc4n23)c1,i
CCCN1C(=O)c2c(C(=O)NCc3ccc(OC(C)C)cc3)ncn2CC1(C)C(=O)NCc1ccc(OC)cc1 (stereo not drawn),i
C=C1CC/C=C(/CO)C(=O)C[C@@H]2[C@@H]1C[C@@]2(C)COC(C)=O,+
CC1CCCC(NC(=O)C2(C)Cn3c(cc4occc43)C(=O)N2Cc2ccccc2)C1C (stereo not drawn),i

# Screening results (PubChem BioAssay)
